# The list is not random: actives were taken first. Their share in the collection is about 13%.
# Pf growth 48h: Primary qHTS for delayed death inhibitors of the malarial parasite plastid, 48 hour incubation | P. falciparum luciferase growth in erythrocytes, 48 h | Potency, µM (series often up to 28.7 µM), inactives show at the highest dose activity change, negative = inhibition, most hits filed as inhibitors | 310,000 compounds, 5.9% hits; also: potency is read from the fitted curve at half-maximal effect
#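 Luciferase-expressing parasites in RBCs, 2% Hct / 0.1% parasitemia final; RPMI 1640 + 0.5% Albumax; 37 C, 5% CO2, one generation; luminescence read-out, lower signal = inhibition.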
# HCV inhibitor: qHTS Assay for Inhibitors of Hepatitis C Virus (HCV). Huh7.5.1 HCVcc-Cre infection, luciferase reporter, 44 h. Potency, µM (titrated, usually from 41.8 µM), for the others: at the highest dose activity change, negative = inhibition, hits mostly inhibitors. 340,000 compounds, 3.4% hits; also: potency is read from the fitted curve at half-maximal effect
#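 A cell-based infection assay in which seeded cells (1,000 per well) receive test compound after 4 h, are inoculated with HCVcc-Cre at approximately 0.5 moi, and are incubated 44 h before luminescence detection.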
# Pf growth 96h: Primary qHTS for delayed death inhibitors of the malarial parasite plastid, 96 hour incubation; P. falciparum luciferase reporter growth, 96 h; Potency, µM (titrated, usually from 28.7 µM), inactives show top-dose activity change, negative = inhibition, actives largely listed as inhibitors; 320,000 compounds, 6.9% hits; AID 504834, 2011; also: potency is read from the fitted curve at half-maximal effect
#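 Delayed-death screen, second-generation endpoint: infected erythrocytes, 2% hematocrit, 0.05% parasitemia final; 96 hours at 37 C, 5% CO2; luciferase detection reagent; luminescence decrease equals reduced growth.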
# HCMV antiviral: qHTS Assay for inhibitors of the human cytomegalovirus (HCMV); activity change, negative = inhibition, % at 57.5 µM; 410,000 compounds, 4.5% hits; HFF cells, HCMV-luciferase reporter, 72 h; hits give low values; in the data active = activity change below about -60%; inconclusive = no clear call, values can overlap the other calls; inactive = above about -39%
#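 HFF cells seeded 16 h at 37C, treated with compounds, infected with luciferase-reporter HCMV at MOI 1 PFU/cell; luciferase read at 72 h post infection, normalized to buffer-only and Salinomycin controls.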
# * marks the source's active call; other numbers are inactive results; ? = inconclusive; / = no result shown; ! = a repeat was not active; [ ] = remark or other dose. Unless noted, calls follow the shape of the dose curve; as a rule, active = well fitted inhibition curve with a large enough effect; inconclusive = small, poorly fitted or top-dose-only effect, or another doubt; inactive = no such curve, though single readings can be large or run the other way. % is scaled to controls: 0 for no effect and ±100 for the full control effect.
SMILES,Pf growth 48h,HCV inhibitor,Pf growth 96h,HCMV antiviral
Cc1onc(-c2c(F)cccc2Cl)c1C(=O)OCC(=O)NC(N)=O,11%,?,30%,-18
Nc1ccc2c(c1)C(=O)C(=O)c1ccccc1-2,/,2.5µM*,?,-98*
CCOC(=O)c1c(C)n(C)c2ccc(O)c(S(=O)(=O)c3ccccc3)c12,18%,9%,/,-3
CCOC(=O)C1(Cc2cccc(OC)c2)CCN(Cc2cc(OC)ccc2OC)CC1,?,?,10µM*,-40
CSc1cccc(CN2CCN(Cc3ccccc3)C(CCO)C2)c1 (configuration not stated),-16%,-3%,0%,-35
CCc1ccc(NC(=O)CSc2nc3c(c(=O)n(C)c(=O)n3C)n2C)cc1,-3%,-6%[8.37 µM],10µM*,0
COc1cc(OC)cc(-c2c(-c3ccc(F)cc3)c3cc(-c4cccc5[nH]ccc45)ccc3n2C)c1,?,?,?,-26
CN(C)c1ccc(/C=N\Nc2nc(-c3ccccc3)cc(=O)[nH]2)cc1,2.3µM*,4%,2.3µM*,63
COc1ccc(CCNC(=O)Nc2cccc([N+](=O)[O-])c2)cc1OC,-9%,-22%,39%,-10
COc1ccc(Cl)cc1NC(=O)c1c(NCc2cccs2)sc2c1CCCC2,/,/,/,9
CCCCS/C(=C(/C#N)C(N)=O)c1cc2c([nH]1)CCCC2,2.9µM*,-31%,/,-63*
CCCCCN1C(C(=O)c2ccccc2)=C(OC(=O)CC)c2ccccc2S1(=O)=O,/,/,/,-104*
O=[N+]([O-])c1cc(Cl)cc(C2=NCCN2)c1,/,8.9µM*,?,20
CCc1ccc(C2CC(=O)c3c([nH]c(C(=O)OC4CCCCCC4)c3C)C2)cc1 (configuration not stated),/,/,/,-18
COc1cccc(CNC(=O)c2cc3oc4ccccc4c3n2C)c1OC,/,?,9.3µM*,-35
CC(=O)Nc1nc(C)cs1,?,9%,8%,2
COc1ccc(N(C(=O)c2ccco2)C(C(=O)NC2CCCC2)c2cccs2)cc1 (configuration not stated),-27%,-25%,-13%,-69*
Cc1ccc2c(c1)C1CN(C)CCC1N2C(=S)NC(=O)c1ccc(Cl)cc1Cl (configuration not stated),?,23%,5.9µM*,-16
CCC(C)(C)n1nnnc1C(c1ccc2ncccc2c1)N1CCN(Cc2ccc3c(c2)OCO3)CC1 (configuration not stated),-18%,-5%,168%,20
CCOC(=O)c1ccc2[nH]c3c(c2c1)CCCC3,30%,7%,?,72
COC(=O)COc1ccc(-c2nnc(Nc3ccc(O)cc3)c3ccccc23)cc1,/,/,/,-107*
Cc1ccc(C)c(N2CCN(C(=O)C3CCN(S(=O)(=O)c4ccc5[nH]c(=O)oc5c4)CC3)CC2)c1,/,/,/,-13
Cc1ccc(CNC(=O)CCCc2nnc3n(CC(C)C)c(=O)c4sccc4n23)cc1,/,/,/,-17
C=C(C)c1cccc(C(C)(C)NC(=O)Nc2ccc(C)cn2)c1,30%,8.9µM*,?,-39
Cc1cc(Cl)c(S(=O)(=O)N2CCN(c3ccc(F)cc3)CC2)cc1OCC(=O)NC1CCCCC1,/,0.79µM*,6.6µM*,-98*
SMILES,Pf growth 48h,HCV inhibitor,Pf growth 96h,HCMV antiviral
COCCC(=O)Nc1ccc2c(c1)CN(C(=O)CSC)CC2,50%,3%,57%,10
O=C(c1ccc2c(=O)n3c(nc2c1)CCCCC3)N1CCN(C(c2ccccc2)c2ccccc2)CC1,/,?,1.9µM*,-65*
COc1cc(C(=O)NC2CCN(C)CC2)ccc1Nc1ncc2c(n1)N(Cc1ccccc1)CCC(=O)N2C,/,29%[8.37 µM],/,-76*
O=C(CCl)Nc1cccc(Oc2cnccn2)c1,/,-24%,3.7µM*,?
COc1cc(Nc2cc3c(cn2)cc(-c2cnn(C)c2)n3Cc2ccccc2)cc(OC)c1OC,/,/,/,-74*
COc1ccc(NC(=O)COc2cccc3c2CCN(Cc2cccnc2)C3=O)cc1,?,/,?,24
COc1ccccc1OCCCCN1CCN(C(c2ccccc2)c2ccccc2)CC1,?,11µM*,12µM*,?
CN(C)CCNc1ncnc2c1ncn2[C@H]1CN(Cc2ccc(Cl)cc2)C[C@@H](CO)O1,/,/,/,-14
Cc1cccc(N(C)C(=O)Cn2c(=O)oc3cc(S(=O)(=O)N4CCCCC4)ccc32)c1,/,/,/,7
Cc1cc(C)nc(/N=C(\N)N(Cc2ccccc2)Cc2ccccc2)n1,?,?,10µM*,-4
Cc1ccc(NC(=O)CN2CCSc3ccc(S(=O)(=O)N4CCCC4)cc32)cc1C,/,/,/,-26
Cc1oc2ncn(CC(C)C)c(=O)c2c1C(=O)NCCCN1CCCCC1C (configuration not stated),/,/,/,6
COc1cc(C(=O)N2CCNC(=O)C2CC(=O)Nc2ccc(C)c(C)c2)cc(OC)c1OC (configuration not stated),/,/,/,-6
CCc1nc2ccccc2c(C(=O)Oc2cccc3cccnc23)c1C,?,2.2µM*,?,27
COc1ccc(S(=O)(=O)N2CCCCC2)cc1NC(=O)CSc1ncnc2ccccc12,12µM*,?,2.3µM*,-19
COC(=O)[C@]12C[C@H](CC(=O)NCc3cccs3)C(=O)N(CCC3=CCCCC3)C1=C[C@H](C(C)(C)C)O[C@@H]2C,/,/,/,-2
Cc1nn(-c2ccccc2)c2c1N(CC(=O)N1CCN(c3ccccc3F)CC1)C(=O)CS2,/,/,/,-4
Cc1cc(=O)[nH]c2nnc(SCC(=O)Nc3ccc(F)cc3F)n12,/,/,/,-40
CCN(C(=O)CSc1nc2ccccc2nc1Cc1cccc(OC)c1)c1cccc(C)c1,/,/,/,13
N#CC1=C(N)Oc2n[nH]c(-c3ccccc3)c2C12C(=O)Nc1ccccc12 (configuration not stated),-12%,-1%,15%,8
CCc1ccccc1N(CC)C(=O)c1cc2c(s1)-c1ccccc1OC2,/,/,/,-21
O=C(c1ccc2c(c1)N(Cc1cccc(Cl)c1)C(=O)c1ccccc1S2(=O)=O)N1CCCCCC1,/,/,/,-65*
CCN(c1ccccc1)S(=O)(=O)c1ccc(NC(=S)NC(=O)c2cccs2)cc1,?,10µM*,?,?
CC1CCc2nc3ncn(Cc4ccccc4C#N)c(=O)c3cc2C1 (configuration not stated),/,/,/,7
CC(C)(Oc1ccc(Cl)cc1)C(=O)NCCN1C(=O)S/C(=C/c2cccnc2)C1=O,?,12%,?,?
O=C(NC1CC(=O)N(c2ccccc2)C1)C1CCCC1 (configuration not stated),/,/,/,67

# Screening results from PubChem.
